6 compounds from PubChem BioAssay (NCI) can be followed below.

Among the test systems are DU-145 prostate; K-562 leukemia; MALME-3M melanoma; MDA-MB-231 breast; RXF 393 renal; SF-268 CNS; SF-295 CNS; SF-539 CNS; UACC-257 melanoma; M14 melanoma; HCT-15 colon; HT29 colon; SNB-75 CNS; SNB-19 CNS; U251 CNS; PC-3 prostate; SK-MEL-5 melanoma; UACC-62 melanoma; LOX IMVI melanoma; SK-MEL-28 melanoma.
Test in all cases: NCI-60 one-dose screen, 48 h (100 = growth as untreated, 0 = no growth, -100 = all killed)
Common to all, as to details: 10 µM unless noted

The structures appear in SMILES notation. About 83,000 compounds went through this panel and 20% of them were active in at least one assay; those are over-represented in the sample as a whole.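 Cell lines were cultured in 96-well plates, exposed to a single compound concentration, and assessed for percent growth 48 hours later.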 A number with no mark means an inactive call. Active and inactive are the calls of the source. How the source made its calls: active means growth percent below 10; inactive means the rest.

For `COc1cnc2c(c1)C(=O)c1c-2n(CCCN2CCNCC2)c(=O)c2cc(Cl)ccc12`, the growth in the assay on DU-145 prostate is -95.8% (active); in the assay with K-562 leukemia, -75.8% (active); in the assay on MALME-3M melanoma it was -51.5% (active); in the assay with MDA-MB-231 breast, -73.1% (active); in the assay with RXF 393 renal, -1.72% (active); with SF-268 CNS, -75.6% (active). The growth is 15.5% in the assay with SF-295 CNS; -93.8% (active) in the assay with SF-539 CNS; 22.4% in the assay on UACC-257 melanoma; -79.5% (active) in the assay on M14 melanoma; -89.4% (active) with HCT-15 colon; -80.4% (active) in the assay on HT29 colon. Moreover, the growth with SNB-75 CNS was 39.7%; in the assay on SNB-19 CNS, 30.4%; in the assay with U251 CNS, -98.4% (active); with PC-3 prostate it was -84% (active); with SK-MEL-5 melanoma, 45.2%; with UACC-62 melanoma, -45% (active). In addition, the results for the growth with LOX IMVI melanoma and in the assay on SK-MEL-28 melanoma were -84.6% (active) and -88.2% (active), respectively.

Turning to `C=CCOC(=O)C1=C(C)NC2=C(C(=O)CCC2)C1c1ccc(F)cc1` (configuration not stated), the growth in the assay with DU-145 prostate is 113%; in the assay on K-562 leukemia it was 96.3%; in the assay on MALME-3M melanoma, 111%; in the assay with MDA-MB-231 breast, 98%; in the assay on RXF 393 renal, 111%; with SF-268 CNS, 106%. The growth in the assay with SF-295 CNS is 102%; in the assay on SF-539 CNS, 102%; in the assay on UACC-257 melanoma it was 92.8%; in the assay on M14 melanoma, 96.1%; in the assay on HCT-15 colon, 105%; in the assay on HT29 colon, 101%. The growth with SNB-75 CNS is 80.3%; with SNB-19 CNS, 85.2%; in the assay on U251 CNS, 97.8%; in the assay with PC-3 prostate, 90.1%; with SK-MEL-5 melanoma, 98.8%; in the assay on UACC-62 melanoma it was 80.6%. Further, the growth with LOX IMVI melanoma is 97.1%; in the assay with SK-MEL-28 melanoma, 101%.

As for `COc1cc(C2CC(c3ccc(C)cc3)=NN2C=O)ccc1Oc1nc2c(c(=O)n(C)c(=O)n2C)n1C` (configuration not stated), the growth with DU-145 prostate is 64.5%; in the assay with K-562 leukemia, 88.3%; with MALME-3M melanoma, 87.8%; in the assay on MDA-MB-231 breast it was 84.8%; in the assay on RXF 393 renal, 98.6%; in the assay with SF-268 CNS, 58.1%. Also, the growth with SF-295 CNS is 69.8%; in the assay with SF-539 CNS, 116%; in the assay with UACC-257 melanoma it was -31.3% (active); with M14 melanoma, 77.5%; with HCT-15 colon, 94.3%; in the assay on HT29 colon, 72.6%. Moreover, the growth in the assay with SNB-75 CNS was 93%; with SNB-19 CNS, 67.2%; in the assay on U251 CNS it was 92.7%; in the assay on PC-3 prostate, 74.3%; in the assay on UACC-62 melanoma, 94.5%; with LOX IMVI melanoma it was 60.6%. Also, the growth in the assay with SK-MEL-28 melanoma is 106%.

Turning to `COc1ccc(C(=O)C(CN(C)C)c2ccc(OC)cc2)cc1` (configuration not stated), the growth with DU-145 prostate is 7.55% (active); in the assay on K-562 leukemia, 16.3%; in the assay on MALME-3M melanoma it was 84.9%; in the assay on MDA-MB-231 breast, 59.4%; in the assay with RXF 393 renal, 55.8%; with SF-268 CNS it was 60.2%. Moreover, the growth in the assay on SF-295 CNS is 101%; with SF-539 CNS it was 78.8%; with UACC-257 melanoma it was 45.3%; in the assay with M14 melanoma it was 60.6%; in the assay on HCT-15 colon, 30.4%; in the assay on HT29 colon it was 13.2%. Also, the growth is 64.7% in the assay with SNB-75 CNS; 90.7% in the assay on SNB-19 CNS; 69.2% with U251 CNS; 39.1% with PC-3 prostate; 95.5% in the assay on SK-MEL-5 melanoma; 32.1% in the assay on UACC-62 melanoma. In addition, the growth with LOX IMVI melanoma is 31.3%; with SK-MEL-28 melanoma it was 79%.

As to `C#CCNc1nc(NCCNC(=O)CCl)nc(N(C)CCCCc2ccccc2)n1`, the growth is 101% in the assay on DU-145 prostate; 95.1% in the assay on K-562 leukemia; 60.3% in the assay with MALME-3M melanoma; 90.7% in the assay with MDA-MB-231 breast; 93.5% in the assay on RXF 393 renal; 94% with SF-268 CNS. Also, the growth is 99.4% in the assay with SF-295 CNS; 106% in the assay on SF-539 CNS; 113% in the assay with UACC-257 melanoma; 78.5% with M14 melanoma; 92.4% in the assay with HCT-15 colon; 109% in the assay on HT29 colon. Further, the growth is 104% in the assay with SNB-75 CNS; 99.3% in the assay on SNB-19 CNS; 98.6% in the assay with U251 CNS; 107% in the assay with PC-3 prostate; 53.8% in the assay on SK-MEL-5 melanoma; 91.7% with UACC-62 melanoma. The growth with LOX IMVI melanoma was -12.5% (active); with SK-MEL-28 melanoma, 104%.

Consider `CCc1onc(-c2ccc(OC)cc2)c1-c1ccccc1OCCN(CC)CC`, for which the growth in the assay with DU-145 prostate is 96.7%; with K-562 leukemia, 70.7%; in the assay with MALME-3M melanoma it was 97.7%; with MDA-MB-231 breast, 93.3%; with RXF 393 renal it was 82.2%; in the assay with SF-268 CNS it was 85.8%. The growth is 79.5% in the assay on SF-295 CNS; 90.2% with SF-539 CNS; 111% in the assay on UACC-257 melanoma; 76.3% in the assay on M14 melanoma; 98.2% in the assay on HCT-15 colon; 60.3% with HT29 colon. In addition, the growth in the assay on SNB-75 CNS is 60.9%; in the assay with SNB-19 CNS it was 91.3%; in the assay with U251 CNS, 93.9%; with PC-3 prostate, 75.1%; in the assay with UACC-62 melanoma, 97.7%; in the assay with LOX IMVI melanoma it was 71.9%.
